Screening results (PubChem)
Shown are actives, neighbours in structure and some others; about 2.3% of the full set was active somewhere.
C diff HTS: C. difficile growth inhibition. Clostridium difficile clinical isolate growth, OD600, 24 h; active compounds read low. growth activity, negative = inhibition, % at 16 µg/mL (by protocol). actives 0.25% (n = 86,000). AID 1259249;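 active = mean growth activity at or below -80% and every replicate also at or below -80%; inconclusive = mean at or below -80% but some replicate above -80%; inactive = mean growth activity above -80%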;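 note: 0% = DMSO wells and -100% = levofloxacin 16 µg/mL wells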
Pf Dd2 inh: inhibitors of Plasmodium falciparum Dd2 growth; activity change, % at 10 µM; actives 2.3% (n = 94,000); AID 1159554; P. falciparum Dd2 growth, SYBR Green, 72 h; active compounds read low; in the data active = activity change below about -80%; inconclusive = no clear call, values can overlap the other calls
An asterisk follows results filed as active; ? = inconclusive; · = no result shown.

SMILES	C diff HTS	Pf Dd2 inh
CC(C)NC(=O)N(C)C[C@@H]1Oc2ccc(NC(=O)CCCN(C)C)cc2C(=O)N([C@H](C)CO)C[C@H]1C	-3	4
CCCNC(=O)C[C@H]1CC[C@@H]2[C@@H](COc3ccc(NC(=O)Nc4c(C)noc4C)cc3C(=O)N2C)O1	3	0
CC(=O)N(C)C[C@@H]1Oc2cc(C#CCC(C)C)ccc2S(=O)(=O)N([C@H](C)CO)C[C@@H]1C	-5	-31
COCC(=O)N(C)C[C@H]1Oc2cc(C#Cc3cccnc3)ccc2S(=O)(=O)N([C@H](C)CO)C[C@@H]1C	0	-10
C[C@H]1CN([C@@H](C)CO)S(=O)(=O)c2ccc(C3=CCCC3)cc2O[C@@H]1CN(C)C(=O)c1cnccn1	·	23
C[C@@H]1CCCCO[C@@H](CN(C)S(=O)(=O)c2cn(C)cn2)[C@H](C)CN([C@H](C)CO)C(=O)c2cc(NC(=O)Nc3ccc(C(F)(F)F)cc3)ccc2O1	0	-88*
C[C@H](CO)N1C[C@H](C)[C@H](CN(C)Cc2ccc(C(=O)Nc3ccccc3N)cc2)Oc2c(NC(=O)c3cnccn3)cccc2C1=O	5	-86*
COCC(=O)Nc1ccc2c(c1)OC[C@H](C)N(C(=O)c1cccnc1)C[C@@H](C)[C@@H](OC)CN(C)C2=O	-12	25
C[C@H](CO)N1C[C@H](C)[C@H](CN(C)C(=O)Nc2cccc3ccccc23)Oc2ccc(NC(=O)c3ccncc3)cc2C1=O	0	-3
COc1ccc(S(=O)(=O)Nc2ccc3c(c2)C(=O)N([C@@H](C)CO)C[C@H](C)[C@@H](CN(C)C(=O)Nc2cccc4ccccc24)OCCCC[C@H](C)O3)cc1	3	-78
C[C@@H]1CN([C@H](C)CO)C(=O)c2cccc(NC(=O)c3cnccn3)c2O[C@@H]1CN(C)S(=O)(=O)c1ccccc1	·	0
C[C@H]1CN([C@@H](C)CO)C(=O)c2c(c3ccccc3n2C)-c2ccccc2CO[C@@H]1CN(C)S(=O)(=O)c1cccs1	7	-86*
COc1ccc2c3c([nH]c2c1)[C@H](CO)N(C(=O)c1cccc(F)c1)CC31CCN(C(=O)CC2CC2)CC1	-10	-82*
COc1ccc2c3c([nH]c2c1)[C@H](CO)N(Cc1ccc(Cl)cc1)CC31CN(Cc2nccs2)C1	10	-86*
CN1C(=O)c2cc(NC(=O)c3cccs3)ccc2OC[C@@H]2O[C@@H](CC(=O)O)CC[C@@H]21	2	21
C[C@H]1CN([C@@H](C)CO)S(=O)(=O)c2ccc(C#Cc3ccncc3)cc2O[C@H]1CN(C)S(=O)(=O)c1ccc(F)cc1	10	-89*
CCCN(C)C[C@H]1OCCCC[C@H](C)Oc2ccc(NS(=O)(=O)c3c(C)noc3C)cc2C(=O)N([C@H](C)CO)C[C@H]1C	-1	-71
COc1ccc2c3c(n(C)c2c1)[C@@H](CO)N(C(=O)C1CCCC1)CC31CCN(C)CC1	4	7
COc1ccc(NC(=O)Nc2ccc3c(c2)C(=O)N([C@@H](C)CO)C[C@@H](C)[C@@H](CN(C)Cc2ccncc2)OCCCC[C@H](C)O3)cc1	5	-54
C[C@@H]1CN([C@H](C)CO)C(=O)c2c(c3ccccc3n2C)-c2ccccc2CO[C@@H]1CN(C)C(=O)c1cc(Cl)cc(Cl)c1	7	-92*
C[C@@H]1CN([C@H](C)CO)C(=O)c2cc(NC(=O)Nc3ccc(C(F)(F)F)cc3)ccc2O[C@@H](C)CCCCO[C@@H]1CN(C)C(=O)C1CCCCC1	11	-84*
C[C@@H]1CN([C@H](C)CO)S(=O)(=O)c2ccc(C#CCN(C)C)cc2O[C@H]1CN(C)CC1CCCC1	7	-77
C[C@@H]1CCCCO[C@@H](CN(C)CC2CCCCC2)[C@H](C)CN([C@H](C)CO)C(=O)c2cc(NC(=O)Nc3ccc4c(c3)OCO4)ccc2O1	3	-81*
Cc1ccc(S(=O)(=O)Nc2ccc3c(c2)C(=O)N([C@H](C)CO)C[C@@H](C)[C@@H](CN(C)S(=O)(=O)c2ccc(Cl)cc2)OCCCC[C@H](C)O3)cc1	11	-86*
Cc1ccc(S(=O)(=O)Nc2ccc3c(c2)C(=O)N([C@H](C)CO)C[C@@H](C)[C@@H](CN(C)C(=O)Nc2ccccc2)OCCCC[C@H](C)O3)cc1	·	-45
CC(C)NC(=O)Nc1ccc2c(c1)C(=O)N(C)[C@H]1CC[C@@H](CC(=O)Nc3ccccc3)O[C@@H]1CO2	-6	-9
COCC#Cc1ccc(CC[C@H]2O[C@H]3CC[C@@H](CO)O[C@H]3C[C@@H]2n2cc(C(C)(C)O)nn2)cc1	4	-40
C[C@H](CO)N1C[C@H](C)[C@@H](CN(C)Cc2ccc(C(=O)Nc3ccccc3N)cc2)Oc2c(NC(=O)Nc3ccccc3)cccc2C1=O	1	-86*
O=C(NCC[C@@H]1CC[C@H](NC(=O)C2CC2)[C@@H](CO)O1)Nc1ccc(Cl)cc1	-2	·
COc1ccc(S(=O)(=O)N(C)C[C@@H]2Oc3ccc(NC(=O)CCCN(C)C)cc3CC(=O)N([C@@H](C)CO)C[C@H]2C)cc1	-6	2
